Source: PubChem (National Center for Advancing Translational Sciences (NCATS))
Coupling enz – inhibits coupling enzyme system, counter-screen for aldolase hits; coupling enzyme system counterscreen, AmpLite Red fluorescence; 0.67% of 290,000 active; activity change, negative = inhibition, % at 58.2 µM, hits read low; AID 2472; in the data active = activity change below about -30%
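Counterscreen of the coupled detection system alone, without aldolase: glyceraldehyde-3-phosphate coupling enzymes plus AmpLite Red readout. Compounds at 57.5 uM final, 10 min RT preincubation, 20 min RT reaction, fluorescence 525/598 nm.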
Tau FP inhib – blocks human tau fibril formation measured by polarization; 0.39% of 280,000 active; Potency, µM (doses to about 57.7 µM), hits mostly inhibitors; P10636; AID 1468; K18 P301L tau heparin fibrillization, Alexa594 FP, 6 h; note: nearly all actives have a fitted effect of over 55% in size
Target sequence (P10636 561-689 P618L limits assumed): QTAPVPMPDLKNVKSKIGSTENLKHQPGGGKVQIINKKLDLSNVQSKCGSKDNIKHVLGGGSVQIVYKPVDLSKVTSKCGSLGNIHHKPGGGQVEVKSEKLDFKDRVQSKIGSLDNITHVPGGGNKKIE
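Compound effects on tau fibrillization are measured by Alexa 594 fluorescence polarization (ex 555, em 632 nm). K18 P301L tau is used at 15 uM with 0.24 uM labeled tracer, and 20 uM heparin induces aggregation over 6 hr at 37 C.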
Tau fluor counter – counter-screen for tau fibril formation inhibitors. tau K18 P301L Alexa594 fluorescence, heparin fibrillization. Potency, µM (doses to about 57.7 µM). 0.93% of 280,000 active; note: nearly all actives have a fitted effect of over 55% in size
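Human tau K18 P301L (15 uM unlabeled, 0.24 uM Alexa 594-labeled) in 100 mM sodium acetate pH 7 with 20 uM heparin, 6 hr at 37 C. ThT 30 uM added, 1 hr ambient; Alexa 594 FP and total fluorescence read at 555/632 nm.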
Sfp inh – Sfp phosphopantetheinyl transferase inhibition; AID 1490; Biochemical Sfp PPTase activity, qHTS; Potency, µM, usual class: inhibitors; 3.5% of 310,000 active; Q9F4F7;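 note: the enzyme is Sfp with the accession as filed and its product quenches rhodamine fluorescence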
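Compounds were incubated with enzyme (final 15 nM) for 15 min at room temperature before substrate addition started the reaction. Fluorescence at 525 nm excitation, 598 nm emission was recorded immediately and after 30 minutes.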
Tau fibril ThT – tau fibrillization inhibition (ThT binding) | P10636 | recombinant tau K18 P301L (four-repeat tau fragment), heparin-induced fibrillization, ThT fluorescence | Potency, µM (top dose mostly 57.4 µM), actives largely listed as inhibitors | 2.1% of 270,000 active; note: nearly all actives have a fitted effect of over 55% in size
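Aggregation was driven by heparin (20 uM final) acting on recombinant tau […] bearing P301L in 100 mM sodium acetate pH 7; fibrils were detected with Thioflavin T.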
Hits are given with their value; - = inactive; ? = inconclusive; . = no result given; [ ] = dose if it differs, or a comment. Rows were chosen to be rich in hits. Some 5.2% of all compounds tested hit in one or more screens of this group. Unless noted, calls come from the whole dose curve; as a rule, active = well fitted curve in the direction sought with a large enough effect; inconclusive = small, poorly fitted or top-dose-only effect, or another doubt; inactive = no such curve, though single readings can be large; an effect the other way counts as inactive or inconclusive.

SMILES	Coupling enz	Tau FP inhib	Tau fluor counter	Sfp inh	Tau fibril ThT
COc1cccc(/C=C2\C(=O)C(=O)c3ccccc32)c1	-	-	-	-	13µM
Cc1ccc(-n2ncc(C(=O)N3CCN(Cc4ccccc4)CC3)c2C2CCN(C(=O)OC(C)(C)C)CC2)c(C)c1	.	-	-	.	-
CC(C)(C)c1ccc(C(=O)N/N=C/c2ccccn2)cc1	-	.	.	-	.
CCCc1cc(-c2nc(-c3ccc(Cl)cc3)cs2)ccn1	-	-	-	40µM	?
C=C1CCC[C@]2(C)C[C@H]3OC(=O)[C@H](CNCCc4ccccc4OC)C3CC12 (stereo not given in full)	-	-	-	56µM	-
COCCCNC(=O)Cn1cc(C(C)=O)c2ccccc21	-	-	-	-	-
Cc1ccnc(Nc2nc(-c3ccccc3)cs2)c1	-	.	.	-	.
Cc1noc(C)c1-c1cncnc1NCc1cccnc1	-	.	.	56µM	.
COc1cc(C=C2C(=O)c3ccccc3C2=O)ccc1O	-	-	-	-	?
O=C(N/N=C/c1cn(Cc2ccccc2)c2ccccc12)c1ccncc1	-	-	25µM[quencher]	-	?
COCCN1C=C2C(=O)C(C)(OC(=O)CCC(=O)OC)C(=O)C(Br)=C2C=C1c1ccc(OC)cc1 (stereo not given)	-30	-[11.6 µM]	-[11.6 µM]	-	-[11.5 µM]
CC(=O)Nc1sc2c(c1C#N)CCC2	-	-	-	-	-
COc1ccc(/C=C2\N=C(SC)SC2=O)cc1OC	-	-	-	-	?
CCOC(=O)CSc1nc2cc(OC)ccc2cc1C#N	-	-	?	-	5.01µM
CN(C(=O)CSc1nc(C2CCCC2)nc2c1c(=O)n(C)c(=O)n2C)c1ccccc1	.	-	-	.	-
c1ccc2[nH]c(NCCCN3CCOCC3)nc2c1	-	-	-	-	-
O=C(CNc1ccc2ccccc2c1)N/N=C/c1ccc(OC(=O)/C=C/c2ccco2)cc1	-	-	7.1µM[quencher]	-	5µM
O=c1nc2s/c(=C\c3ccc(-c4ccccc4[N+](=O)[O-])o3)c(=O)n2nc1-c1ccccc1	-50	?	?	?	7.1µM
CCN(CC)CCNc1ncnc2c1[nH]c1ccc(OC)cc12	-	-	-	-	-
CCOc1ccc(N/C=C/C(=O)c2ccc(C)cc2)c([N+](=O)[O-])c1	-	-	-	-	1.1µM
CC1CC(Nc2cccc(O)c2)=CC(=O)O1 (stereo not given)	-	-	-	-	-
COC1=C(OC)C(=O)c2ccccc2C1=O	.	?	-	.	12.6µM
Cc1cccc(Sc2ccc([N+](=O)[O-])cc2[N+](=O)[O-])n1	-	-	?	-	?
CC1(C)CC(=O)C(C(C2=C(O)CC(C)(C)CC2=O)c2ccc(O)c([N+](=O)[O-])c2)=C(O)C1	-	-	-	20µM	-
Cc1cccc(OC(C)C(=O)N2CCC(c3nc4ccccc4o3)CC2)c1C (stereo not given)	.	-	-	.	-
SMILES	Coupling enz	Tau FP inhib	Tau fluor counter	Sfp inh	Tau fibril ThT
Cc1ccccc1NC(=O)c1sc2nc(-c3ccncc3)ccc2c1N	.	-	10µM[quencher]	.	5µM
O=C(CSc1nc2ccccc2n1CCc1ccccc1)c1ccc(O)c(O)c1	-	-	25µM[quencher]	50µM	?
CC(=O)Nc1ccc2nc(-c3ccco3)[nH]c2c1	-	-	-	-	-
Nc1ccc(Nc2nc(-c3cc4ccccc4oc3=O)cs2)cc1	-	-	8.91µM[quencher]	-	?
CCOc1ccc(N(C(=O)c2ccc(OC)cc2)S(=O)(=O)c2ccc3c(c2)n(C)c(=O)n3C)cc1	.	-	-	.	?
COc1ccc2nc(/N=C\N(C)C)sc2c1	-	-	-	-	-
CCOC(=O)c1c(CSC(=N)N)n(-c2ccc(C)cc2)c2cc(Br)c(OC(C)=O)cc12	-	-	-	45µM	?
CCOC(=O)C1=C(C)N(c2ccc(C)c(C)c2)C(=O)/C1=C\c1ccco1	-	?	-	?	28µM
Cc1nc2ccc(-c3nc4ccc(N)cc4[nH]3)cc2[nH]1	-	-	?	-	16µM
Cc1ccc(NC(=O)C2CCC(CNS(=O)(=O)c3ccc4c(c3)CCCC(=O)N4)CC2)cc1F (stereo not given)	.	-	-	.	-
CCOc1ccc(C(=O)c2oc3ccccc3c2NC(=O)c2cc(=O)c3ccc(C)cc3o2)cc1	.	-	-	.	-
CC1CCN(C2=C(NS(=O)(=O)c3ccc(Br)cc3)C(=O)c3ccccc3C2=O)CC1	-	.	.	-	.
COc1ccc(NCc2cc3ccccc3[nH]c2=O)cc1	-	-	-	-	?
CC(C)c1ccc(Nc2c(-c3ccccn3)nc3ccccn23)cc1	.	-	?	.	?
